The source of these data is PubChem BioAssay AID602399 (Sanford-Burnham Center for Chemical Genomics, 2012).

SMILES strings stand for the structures. Values joined by “and” are separate entries in the source; they are usually repeats but may differ in a detail not shown here. Identical values can stand only once. Screen size: about 360,000 compounds; about 2,800 (0.78%) were called active. Cut-off read from the data, not from the text of the source: active = inhibition above about 26%; inactive = the rest. For the sample, actives were picked, then their nearest neighbours and some compounds at random. Some structures have more than one record in an assay (separate samples or runs), and their calls can disagree.

As usually defined, the inhibition is the drop in the measured response relative to a control, in per cent.

The test deals with Nicotinate-nucleotide adenylyltransferase NadD (Staphylococcus aureus N315). In words: S. aureus NadD enzyme activity blockers – biochemical, colorimetric, uHTS, primary screen (AID 602399). Particulars: purified NadD enzyme, colorimetric absorbance read-out; at 20 µM; stronger effect = higher value.
As to `Cc1ccc(C)c(OCCC(=O)OCC(=O)c2ccc3c(c2)NC(=O)CO3)c1`, the inhibition is -5.39% (inactive).
Turning to `C[C@@H]1CN([C@H](C)CO)C(=O)CCCn2nncc2CO[C@@H]1CN(C)S(=O)(=O)c1cccc(C#N)c1`, the inhibition is 4.94% (inactive).
With `Cc1ccc(C2=NN(C(=O)COc3ncnc4ccccc34)C(c3ccco3)C2)cc1` (stereo unspecified) the figure was 0.743% (inactive); with `Cc1ccc(-c2ccc(/C=C(\C#N)C(N)=S)o2)c([N+](=O)[O-])c1`, -3.57% (inactive).
Regarding `O=C(Nc1nnc(-c2ccc(Cl)cc2)o1)c1ccccc1Br`, the inhibition was 9.64% (inactive).
For the molecule `COc1cccc(OCc2cc(/C=N/NC(=O)c3nc(Cl)c(Cl)c(N)c3Cl)ccc2OC)c1`, the inhibition was 45.5% (active).
Regarding `COc1ccc(Cl)cc1-n1c(=S)sc2c(=O)n(-c3ccc(F)cc3)c(SCC(=O)O)nc21`, the inhibition was -1.15% (inactive).
On to `O=C1/C(=C\c2ccc([N+](=O)[O-])cc2)CS(=O)(=O)C/C1=C/c1ccc([N+](=O)[O-])cc1`, for which the inhibition was 35.3% (active).
With `Cc1ccc(S(=O)(=O)c2cc3c(=O)n4cccc(C)c4nc3n(CCc3ccccc3)c2=N)cc1C` the figure was -1.62% (inactive); with `CCCCC(=O)Nc1nc(C)c(-c2csc(Nc3ccc(Cl)cc3)n2)s1`, 20.5% (inactive).
The result for `CNC(=O)c1ccsc1NC(=O)c1ccc(S(=O)(=O)N2CCc3ccccc32)cc1` reads 11.7% (inactive); that for `COc1cc(C(=O)Nn2c(O)c(C3=c4ccccc4=NC3=O)sc2=S)ccc1O`, 9.44% (inactive); that for `CC(C)C(NC(=O)c1c(F)cccc1F)C(=O)NCc1ccncc1` (stereo unspecified), -4.3% (inactive).
The result for `O=C1C2N=NN(CC(=O)N3N=C(c4cccc5ccccc45)CC3c3ccccc3)C2C(=O)N1c1ccccc1` (stereo unspecified) reads 48.5% (active).
For `CC(=O)c1cccc(OCc2cc(C(=O)NC(C)Cc3cccnc3)no2)c1` (stereo unspecified), the inhibition was -5.35% (inactive).
With `CCOc1cc(/C=C2/N=C(c3ccc(C(C)(C)C)cc3)OC2=O)cc(Cl)c1OS(C)(=O)=O` the figure was 71.7% (active).
With `CC(=O)NC1(c2cccc(F)c2)CCN(CC(=O)NC(C)C)CC1` the figure was -2.5% (inactive).
The result for `c1ccc2c(c1)OC1OC2Oc2ccccc21` reads -4.86% (inactive).
Consider `CC(=O)N1CCc2ccc(N)cc21`, for which the inhibition was -3.06% (inactive).
The result for `CC1CN(S(=O)(=O)c2ccc(C(=O)NN3CCN(C)CC3)cc2)CC(C)O1` (stereo unspecified) reads -3.52% (inactive).
Regarding `CCCNC(=O)c1cnc(-c2ccccc2)nc1-c1ccccc1`, the inhibition was -3.59% (inactive).
As for `NNC(=O)c1ccc(COCC(F)(F)C(F)F)cc1`, the inhibition is 0.345% (inactive).
Regarding `COc1ccc(NS(=O)(=O)c2cc(NC(=O)CC(=O)c3ccc([N+](=O)[O-])cc3)ccc2C)cc1`, the inhibition was 44.2% (active).
On to `CC1=NN(c2cccc(Cl)c2)C(=O)C12CC(C)=C(C)CS2` (stereo unspecified), for which the inhibition is -3.46% (inactive).
The result for `Cc1ccc(N2C(=O)S/C(=C/c3cn(C)c4ccccc34)C2=O)cc1` reads 2.76% (inactive).
The result for `O=C(NCc1ccncc1)c1ccc(NS(=O)(=O)c2cccc([N+](=O)[O-])c2)cc1` reads -1.63% (inactive); that for `CC1C(=O)N(Cc2cn(Cc3ccco3)nn2)CCS(=O)(=O)N1Cc1ccc(-c2cccc(CO)c2)cc1` (stereo unspecified), -3.23% (inactive); that for `CC(=O)Nc1ccc(C(=O)Nc2nc(-c3cc(C)n(Cc4ccccc4)c3C)cs2)cc1`, 41.8% (active).
In the case of `NS(=O)(=O)c1ccc(NS(=O)(=O)/C=C/c2ccccc2)cc1`, the inhibition was -1.06% (inactive).
The result for `CCC/C=C(\CCC)C(NC(=O)Cc1ccccc1)c1ccc(C(=O)OC)cc1` (stereo unspecified) reads 10.4% (inactive).
The result for `CN1/C(=c2/s/c(=C3/C(=O)N(c4ccccc4)NC3=Nc3ccccc3)n(C)c2=O)C(C)(C)c2ccccc21` reads 57.3% (active).
With `O=S(=O)(c1ccc(-c2ccccc2)cc1)N1CCCC1` the figure was -5.08% (inactive); with `O=C(Nc1ccc(Br)cn1)C1CCN(S(=O)(=O)c2cccs2)CC1`, -7.26% (inactive); with `O=C1NC[C@H](Cc2ccc(O)cc2)N(C[C@@H]2CCCN2C[C@H](Cc2ccccc2)N2C[C@H](Cc3ccccc3)N(CC3CCCCC3)C(=O)C2=O)C1=O`, 38.8% (active).
Regarding `c1ccc(CN2CCC(N=C3NN=C(c4ccc5c(c4)OCCO5)CS3)CC2)cc1`, the inhibition was 17% (inactive).
With `CCOc1ccc(NC(=O)CCNC(=O)c2ccc(Br)cc2)cc1` the figure was -10.7% (inactive); with `CCOC(=O)N1CCC(NC(=O)CCc2cn(C)c3ccccc23)CC1`, 0.741% (inactive).
The result for `CCN(CC)C(=O)c1nc[nH]c1C(=O)N(C)Cc1ccccc1` reads -5.16% (inactive); that for `Cc1cc2nc(-c3ccc(Cl)cc3)c(Cc3cccc(F)c3)n2c(C)c1Br`, 28.5% (inactive); that for `CS(=O)(=O)c1sc2nc(-c3ccccc3)cc(-c3ccccc3)c2c1N`, 43.8% (active).
With `COC(=O)c1ccc(CSc2nnc(NC(C)C)s2)cc1` the figure was -1.36% (inactive).
`COc1ccc(S(=O)(=O)N2CCC(C(=O)OCC(=O)c3ccccc3)CC2)cc1[N+](=O)[O-]`: the inhibition was -4.05% (inactive).
Take `Nc1cccc(-c2cc(-c3ccccc3)nc(-c3cccc(N)c3)n2)c1`: the inhibition is 13.8% (inactive).
The result for `CCOc1ccc(S(=O)(=O)N2CCCCC2)cc1NC(=O)CN1CCCC1c1cccs1` (stereo unspecified) reads 5.31% (inactive); that for `COc1cc(/C=C2\C(=N)N3N=C(CC(=O)N4CCOCC4)SC3=NC2=O)cc(OC)c1OC`, -3.62% (inactive); that for `Cc1ccc(C(=O)N/C(=C/c2ccc(-c3cccc([N+](=O)[O-])c3)o2)C(=O)NCCCN(C)C)cc1`, -9.94% (inactive).
The result for `COc1ccc(NS(=O)(=O)c2ccc(NC(=S)NC(=O)/C=C/c3ccc(C)cc3)cc2)nn1` reads 52.5% (active); that for `O=C(COC(=O)C1CCCCC1)Nc1ccc([N+](=O)[O-])cc1`, -1.2% (inactive).
With `C[C@H]1CC[C@]2(O[C@@H](CCO)C[C@@H](O)[C@@H]2O)O1` the figure was 0.758% (inactive); with `COc1ccc(S(=O)(=O)NCc2cccnc2)cc1NC(=O)c1ccc(C)cc1`, -1.72% (inactive).
For the molecule `O=C1Nc2cc(Cl)c(Cl)cc2N(O)N1c1cc(Cl)cc(Cl)c1`, the inhibition was -1.38% (inactive).
With `Cc1cc(NC(=O)COC(=O)/C=C/c2ccc(C)o2)no1` the figure was -5.17% (inactive); with `COc1ccc(-c2nc3cc(C)ccn3c2NC2CCCCC2)cc1SC1CCCCC1`, 17% (inactive) and 21% (inactive).
The result for `COc1ccc(-c2nc3cnccn3c2NC2CCCCC2)cc1-c1cccc(Cl)c1` reads 33.8% (active) and 14.3% (inactive); that for `O=C(COC(=O)c1cc(=O)[nH]c2ccccc12)Nc1nc(-c2cccc(Br)c2)cs1`, 42.5% (active).
`Cc1csc(NC(=O)CSc2ccc(-c3ccc(F)cc3)nn2)n1`: the inhibition is 0.514% (inactive).
As for `Cc1occc1C(=O)NC1CCCN(Cc2ccc(CC(C)C)cc2)C1` (stereo unspecified), the inhibition was -6.31% (inactive).
On to `Cc1c(C(=O)N(C)CCc2cnn(C)c2)oc2c(F)cccc12`, for which the inhibition is -0.376% (inactive).
The result for `COc1ccc2c(-c3ccccc3)cc(SCC(=O)N(C)C3CCS(=O)(=O)C3)nc2c1` (stereo unspecified) reads -1.73% (inactive); that for `Nc1nonc1-n1nnc(C(=O)N/N=C/c2cc(Br)ccc2O)c1CSC1=NCCS1`, 37.3% (active); that for `COC(=O)c1sccc1NC(=O)CC1C(=O)NCCN1C(=O)Nc1ccc(F)cc1F` (stereo unspecified), -5.08% (inactive).
With `CC(=O)c1c(C)[nH]c(C(=O)COC(=O)c2cccc(S(=O)(=O)N(C)c3ccccc3)c2)c1C` the figure was -2.3% (inactive).
The result for `CC(=O)N/C(=N/c1nc(C)cc(C)n1)Nc1ccc(F)cc1F` reads -3.78% (inactive); that for `O=C(N/N=C/C=C/c1ccco1)c1cccs1`, 5.08% (inactive); that for `c1ccc2c(c1)OCCOCCOCCO2`, 1.98% (inactive).
Turning to `CCOC(=O)c1ccccc1N1C(=O)C2Sc3[nH]c(=O)sc3C(/C=C/c3ccccc3)C2C1=O` (stereo unspecified), the inhibition was 42.2% (active).
With `Cc1ccc(C(=O)COC(=O)CCN2C(=O)C3C4CCC(C4)C3C2=O)cc1C` (stereo unspecified) the figure was 4.2% (inactive).
In the case of `Cc1c(C(=O)OC(C)C)sc(NC(=O)c2cccnc2)c1C#N`, the inhibition is 7.06% (inactive).
For the molecule `Cn1c2c(c(=O)n(C)c1=O)[C@@H]1c3c(ccc4ccccc34)OC[C@@H]1CO2`, the inhibition was 1.89% (inactive).
With `COc1ccc(NS(=O)(=O)c2ccc(O)c(C(=O)OCC(=O)NC3CCCCC3)c2)cc1` the figure was -4.71% (inactive); with `C#Cc1cc(N2CCN(C(=O)c3ccoc3)CC2)n2nc(-c3cccc(Cl)c3)cc2n1`, 35.4% (active); with `C#CCOCCOCCOCCNc1nc(N2CCOCC2)nc(N2CCN(C(=O)[C@H](Cc3ccc(O)cc3)n3cc(CCO)nn3)CC2)n1`, -4.41% (inactive).
For `COC(C(=O)Nc1ccc(S(=O)(=O)Nc2ccc(C)c(C)c2)cc1)c1ccccc1` (stereo unspecified), the inhibition was -2.66% (inactive).
Turning to `COc1ccc(Cl)cc1C=CC=NNC(=O)c1ccncc1`, the inhibition was 9.06% (inactive).
With `O=C1c2cccc(OCC(=O)N3N=C(c4cccs4)CC3c3ccc(F)cc3)c2CCN1Cc1ccccc1` (stereo unspecified) the figure was 26.5% (inactive); with `CCCSc1nc2[nH]ncc2c(=O)[nH]1`, 0.611% (inactive).
Regarding `CCOC(=O)c1c(NC(=O)NC(C)(C)C)sc2c1CCN(C)C2`, the inhibition was 0.728% (inactive).
The result for `Cc1ccn2c(-c3csc(Nc4ccc(C(=O)O)cc4)n3)c(C)nc2c1` reads -7.16% (inactive).
With `Cn1c(N)c(C(=O)COC(=O)c2cccc(S(=O)(=O)N3CCOCC3)c2)c(=O)n(C)c1=O` the figure was -4.47% (inactive); with `Clc1ccccc1CSc1nnc(-c2ccco2)c(-c2ccco2)n1`, 29.3% (active).
With `O=[N+]([O-])c1ccc(Oc2ccc(F)cc2Br)c2ccncc12` the figure was 4.81% (inactive); with `COc1cc(OC)cc(C(=O)NNC(=O)Cc2cccs2)c1`, 10.7% (inactive).
Turning to `O=C1/C(=C/c2coc3ccc(O)cc3c2=O)SC(=S)N1c1ccccc1`, the inhibition was 44.8% (active).
`COC(=O)c1ccccc1NC(=O)C1CCN(C(=O)N2CCOc3ccccc32)CC1`: the inhibition was -4.87% (inactive).
Regarding `Cc1ccc(/C=C/C(=O)O)cc1S(=O)(=O)N1CCC(Cc2ccccc2)CC1`, the inhibition was -2.42% (inactive).
For `COc1cccc(C(=O)NC(=O)Nc2nc(C)cc(C(F)(F)F)n2)c1`, the inhibition is 1.69% (inactive).
